Pf Dd2 growth: qHTS Primary assay for Inhibitors of Plasmodium falciparum Dd2 growth in vitro | Potency, µM (doses to about 28.9 µM), usual class: inhibitors | 120,000 compounds, 4.3% hits | P. falciparum Dd2 growth, SYBR Green, 72 h; active means well fitted inhibition curve with a large enough effect; further: nearly all actives have a fitted effect of over 65% in size
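Readout: SYBR Green fluorescence, 485 nm excitation, 535 nm emission, after ~16 h lysis at 37C. Before that, Dd2-infected red cells (2.5% hematocrit) grew 72 h with compound, 29 uM top final concentration.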
Large screens that a line does not name were inactive; ! = not active in a repeat. Many of the other results were omitted from the sample, so hits are more common in it than they were.

CC(=O)c1cccc(N2C(=O)[C@@H]3[C@@H](CCN3C(=O)C(C)(C)C)N(Cc3cccc(F)c3)C2=O)c1	none
Cc1cc2cc(-c3c(C)noc3C)nc(NC3CCN(C)CC3)c2o1	Pf Dd2 growth 10µM
COc1ccc(-c2nnc(C[C@@H]3C[C@@H](C(C)C)[C@H](CN(C)CCc4ccccn4)C=C3C)o2)cc1	Pf Dd2 growth 11µM
C#CCN(C)Cc1nc(C2(O)CCN(CC3CC3)CC2)cs1	none
Cc1nn(-c2ccccc2)c(C)c1[C@@H]1C=C[C@@H](NC(=O)CC(C)(C)CC(=O)O)C1	none
O=C(CCC1CCCN(S(=O)(=O)c2ccccc2)C1)NC1CCS(=O)(=O)C1 (stereo not given)	none
COc1ccc2c(c1)-c1nc(NC(=O)c3ccccc3F)sc1CC2	none
CC(C)(C)OC(=O)N1CCC(c2c(C(=O)Nc3cccc(C(F)(F)F)c3)cnn2-c2ccc(F)cc2F)CC1	Pf Dd2 growth 11µM
CC(C)CN(CC1CN(C(=O)c2ccccc2Cl)CCO1)C(=O)c1cccc(F)c1 (stereo not given)	none
O=C1NCCCCCN(C(=O)COc2ccccc2)[C@H]2CCC[C@@H]12	none
COc1cccc(NC(=O)[C@@H]2C[C@H](c3ccc(F)cc3)N([S+](C)(=O)[O-])C2)c1	Pf Dd2 growth 6.31µM
COc1c(F)cc(CNCC2(O)CCCNC2)cc1F (stereo not given)	none
COc1ccc(OC)c(NC(=O)Cn2cnc3sc(C)c(S(=O)(=O)N4CCN(c5ccccc5OC)CC4)c3c2=O)c1	Pf Dd2 growth 11.2µM
Cc1ccc(C(=O)N2CCN(c3cc(C(F)(F)F)nc(C)n3)CC2)cc1	none
NCc1ccccc1-c1nc2c([nH]1)CCNC2C(=O)O (stereo not given)	none
CC1(C(=O)N2CCCC2)CCCc2cnc(Nc3ccccc3)nc21 (stereo not given)	none
COc1ccc(NC(=O)Cc2c[nH]c3ncc(-c4ccccc4)cc23)cn1	none
Cn1ccnc1CN1CCOC[C@H](Oc2ccccc2)C1	none
Cc1ccc(-n2c(SCC(=O)Nc3cccc(Cl)c3)nc3n[nH]c(C)c3c2=N)cc1	Pf Dd2 growth 13µM
CCC(=O)N1CCC(Cc2noc(C3CCOCC3)n2)C1 (stereo not given)	none
CS(=O)(=O)N1CCCN(C(=O)C2CCOCC2)CCNC(=O)CC1c1ccccc1 (stereo not given)	none
COc1ccccc1-c1nc(C(=O)NCc2ccc3c(c2)OCO3)n2ccncc12	Pf Dd2 growth 12.6µM
CCc1cccc(NC(=O)c2c(C)oc3ncnc(N4CCCCC4)c23)c1	none
CCC(=O)NCc1cc2c(nc1OC)CN(C1CCCC1)C2=O	none
C[C@H]1[C@@H]2[C@H]3OC(=O)[C@@H](C)[C@@H]3CC[C@@]2(C)CC[C@@H]1NC(=O)CC(C)(C)C	Pf Dd2 growth 1.3µM
COc1ccc(OC)c(NC(=O)C2Cn3cccc3C(=O)N2)c1 (stereo not given)	none
COc1cc(Cl)c(C)cc1NC(=O)c1sc2nc(C)cc(C)c2c1N	none
CCOC(=O)c1c(C)[nH]c(C)c1S(=O)(=O)N1CCC(C(=O)N2CCN(c3cccc(C)c3C)CC2)CC1	none
COC[C@@H]1CN(C(=O)COc2ccc(F)cc2)C[C@H]1c1nc(C)no1	none
O=C(Cc1cccc(C(F)(F)F)c1)N1CCCc2ncc(C(=O)N3CCCC[C@@H]3Cc3ccccc3)cc21	Pf Dd2 growth 11.2µM
COc1ccc(C(=O)NCC(=O)N2CCCCCCNC(=O)CC2c2ccccc2)cc1F (stereo not given)	none
CCC(CC)C(=O)Nc1ccc([C@@H](O)[C@H]2COCC(=O)N2)cc1	none
N#Cc1cccc(CN2CCOC[C@H]2c2ncc(-c3ccc(F)cc3)[nH]2)c1	none
COCCN1C(=O)c2ccccc2C(C(=O)NCCc2c[nH]c3ccccc23)C12CCCC2 (stereo not given)	none
COc1ccccc1N1CCCc2ncc(C(=O)N3CC[S+](=O)([O-])CC3)cc21	none
COc1cc(CN(C(=O)C2CCC2)[C@H]2CCCCNC2=O)ccc1OCCc1scnc1C	none
CCC(C(=O)Nc1ccc(C(C)=O)cc1)n1cnc2nc3c(cc2c1=O)CCCC3 (stereo not given)	Pf Dd2 growth 10µM
COCCOC1CCOC2(CCN(C(=O)Cc3c[nH]c4ccccc34)CC2)C1 (stereo not given)	Pf Dd2 growth 11µM
CCn1c(=O)c2c(cc(C)n2C)n(CC(=O)Nc2c(C)cccc2C)c1=O	none
c1ccc(-c2ccc3ncc(Nc4ncccn4)n3n2)cc1	none
COCCN1C(=O)c2ccccc2C(C(=O)Nc2ccc(NC(C)=O)cc2)C12CCCCC2 (stereo not given)	none
COc1cccc(CN2CCNc3cnc(-c4ccccc4)cc3C2)c1	none
Cc1ccc(CNC(=O)N2CCC3(CC2)C(C(=O)O)CC(=O)N3C)cc1 (stereo not given)	none
COc1ccc(-c2nccc3c(=O)cc(N4CCOCC4)oc23)cc1OC	none
CCC(=O)N1CCc2cc(Br)cc(S(=O)(=O)CCC(=O)Nc3ccccc3C)c21	none
Cc1cc(C(F)(F)F)n2ncc(C(=O)N3C[C@@H](C)[C@](O)(C4CCC4)C3)c2n1	Pf Dd2 growth 14µM
Cc1cc(C)n(CCCNC(=O)c2cc(COc3ccc4sc(C)nc4c3)on2)n1	none
CCNC(=O)NC[C@@H]1C=C(C)[C@H](CC(=O)NCCN2CCOCC2)C[C@H]1C(C)C	none
CC(C)Oc1ccc(CNC(=O)CC2CCOCC2)cc1	none
Cn1c(SCC(=O)Nc2nc3ccccc3s2)ncc(C(=O)Nc2ccc(F)cc2)c1=O	none
CC(C)(C)c1ccc(C(=O)N2C[C@@H](C(=O)O)[C@H](c3cccc(F)c3)C2)cc1	none
CCNC(=O)NC[C@H]1O[C@H](Cc2cc(-c3ccccc3)on2)CC[C@@H]1O	none
C=CCn1cc2c3c(cccc31)[C@H](CC(C)C)N[C@H](C(=O)NCCN(C)C)C2	none
Cc1nn(C)c(C)c1S(=O)(=O)N1CCC2(CC1)CC(N(C)Cc1ccccc1)CCO2 (stereo not given)	none
O=C(NCc1ccco1)[C@H]1CN2CCC1C[C@@H]2Cn1cc(CO)nn1 (stereo not given in full)	none
O=C1CC2CCN([S+](=O)([O-])c3cc(C(F)(F)F)cc(C(F)(F)F)c3)CC2CCN1 (stereo not given)	none
CCCC(=O)N1Cc2ccccc2CC2(CCCN(CCC)C2)C1 (stereo not given)	Pf Dd2 growth 8.9µM
CC(C)OCCCNC(=O)CCCn1c(SCC(=O)c2ccc(F)cc2)nc2c(sc3ccccc32)c1=O	none
CC(C)C[C@@H]1N[C@H](C(=O)O)Cc2cn(Cc3nccn3C)c3cccc1c23	none
Brc1ccc(Nc2c3c(nc4nncn24)CCC3)cc1	Pf Dd2 growth 3.98µM
C=Cc1ccc(Cn2c(C(=O)O)c(CNCCc3ccco3)c3ccc(C)cc32)cc1	none
Cc1ccc(Cn2c(=O)n(Cc3ccco3)c(=O)c3sc4ccccc4c32)cc1	none
COc1ccc(-c2oc3ncn4nc(-c5cccc(C)c5)nc4c3c2-c2ccc(OC)cc2)cc1	none
CC(=O)NCC(=O)N1CCCC2(COc3ccccc3[S+](=O)([O-])N2)C1 (stereo not given)	none
N#Cc1cccc(CN2CCCC(c3nc(-c4cccnc4)no3)CCNC(=O)CC2)c1 (stereo not given)	Pf Dd2 growth 5µM
Cc1ccc(Cn2c(C(=O)NCc3ccccc3Cl)cc3sccc32)cc1	Pf Dd2 growth 11µM
COc1ccc(CN2Cc3cc(NC(=O)c4cccc(F)c4)ccc3OCC2=O)c(OC)c1	none
Cc1noc(C)c1S(=O)(=O)N1CCC2(C1)C(=O)Nc1ccccc12 (stereo not given)	none
Cc1ccc(C(=O)NC2CCN(c3cnn(CC4CC4)c(=O)c3)CC2)cc1C	none
COc1ccc(NC(=O)C(=O)NCCc2ccc(OC)c(OC)c2)c(OC)c1	none
O=C(Nc1cccc(Br)c1)N1CCC2(CC1)SCC(=O)N2Cc1ccco1	none
COc1cc(OC)cc(-c2nc(C3CC(=O)N(c4ccc(Cl)cc4)C3)no2)c1 (stereo not given)	none
C[S+](=O)([O-])N1Cc2ccccc2CC2(CCCN(Cc3ccccc3)C2)C1 (stereo not given)	none
CNC(=O)c1ccc(Cn2ccn3nc4c(c3c2=O)CCCC4)cc1	none
Cc1noc(-c2cccs2)c1C(=O)N1CCC(Cc2ccccc2)CC1	none
COc1ccc(C(=O)c2oc3ccccc3c2NC(=O)c2ccc(F)cc2)cc1	none
CCn1cc(S(=O)(=O)N2CCCC(c3nnnn3-c3ccccc3)C2)cn1 (stereo not given)	none
